The text below walks through data of PubChem BioAssay (NCI).

Holding throughout (assay): NCI-60 one-dose screen, 48 h (100 = growth as untreated, 0 = no growth, -100 = all killed)
What all share (settings): 10 µM

The test system of experiment [1] is NCI-H23 lung.
Experiment [2] has as its system NCI-H322M lung.
The test system of experiment [3] is HOP-62 NSCLC.
Experiment [4] has as its system NCI-H460 lung.
Experiment [5] relates to HOP-92 NSCLC.
Experiment [6] deals with NCI-H522 lung.
Experiment [7] relates to A549/ATCC NSCLC.
For experiment [8], the system named is 786-0 renal.
The test system of experiment [9] is COLO 205 colon.
Experiment [10] has as its system DU-145 prostate.

About 83,000 compounds went through this panel and 20% of them were active in at least one assay; those are over-represented in the sample as a whole.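 Cells were grown in 96-well plates and exposed to the test compound at a single concentration for 48 hours; results are reported as percent growth, with values below 10 considered active.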 Values without a mark were called inactive. Calls of active or inactive are those of the source.

Consider `CCCCCCCCCCCCCCCCCN`, for which the growth is 106% in [1]; 110% in [2]; 87.7% in experiment [3]; 102% in experiment [4]; 67% in [5]; 101% in [6]. In addition, the growth in experiment [7] is 105%; in experiment [8], 105%; in [9], 99.8%; in [10] it was 114%.
`COc1cc(C(C)(C)C)cc(OC)c1C(O)(c1c(OC)cc(C(C)(C)C)cc1OC)c1c(OC)cc(C(C)(C)C)cc1OC`: the growth in experiment [1] was -51.2% (active); in experiment [2], -68.6% (active); in [3], -95.3% (active); in experiment [4] it was -82.1% (active); in experiment [5], -66.2% (active); in [6], -56.4% (active). In addition, the growth in [7] is -54.4% (active); in experiment [8], -96.6% (active); in [9] it was -89.2% (active); in experiment [10], -100% (active).
As for `BrC/C=C/C[P+](c1ccccc1)(c1ccccc1)c1ccccc1`, the growth in [1] is 84.2%; in [2], 96.5%; in [3] it was 27.4%; in experiment [4], 57.4%; in experiment [5], 60.4%; in experiment [6], 40%. The growth is 44% in [7], 46.2% in experiment [8], 16.5% in [9] and 39.7% in experiment [10].
Consider `S=c1[nH]nc(Cc2ccccc2)c(=S)[nH]1`, for which the growth is 92.5% in experiment [1]; 97.7% in experiment [2]; 97.7% in experiment [3]; 104% in experiment [4]; 100% in experiment [5]; 88% in experiment [6]. Moreover, the growth in [7] is 94.7%; in [8], 106%; in experiment [9], 106%; in [10] it was 100%.
On to `CSc1ccc2c(c1)C(N1CCN(C)CC1)Cc1ccccc1S2` (stereo not given), for which the growth is 56% in experiment [1]; 29% in [4]; 5.58% (active) in experiment [5]; 52.7% in experiment [7]; 53.6% in [8]; -75.1% (active) in experiment [9]. The growth in experiment [10] is 34%.
For the molecule `N#C/C(=C1C=C/C(=N\O)C(Cl)=C\1)c1ccccc1`, the growth in experiment [1] is 82.8%; in experiment [2] it was 55.3%; in experiment [3], 33.2%; in experiment [4], 14.3%; in [5], 38.3%; in experiment [7], 31.2%. Besides, the growth in experiment [8] was 43%; in experiment [9], 38.3%; in experiment [10], 40.2%.
With `Cc1cnc(/C=N\NC(N)=S)c2cccc(N)c12`, the growth in [1] is 7.29% (active); in [2], -21.9% (active); in experiment [3], 11.3%; in experiment [4], 1.79% (active); in [6], -1.74% (active); in [7], 11.6%. The figures for the growth in experiment [8], in experiment [9] and in [10] were 6.81% (active), 15.1% and -15.6% (active), respectively.
Turning to `Cc1cc(NCCCN(C)C)c2ccc3c(ccc4c(NCCCN(C)C)cc(C)nc43)c2n1`, the growth in [1] was -45.2% (active); in experiment [2], -40.7% (active); in experiment [3], -22.3% (active); in [4], -77.7% (active); in experiment [5], -51.2% (active); in experiment [6], -72.8% (active). Further, the growth in [7] is -22.4% (active); in experiment [8], -35.2% (active); in experiment [9] it was -82.8% (active); in experiment [10], -92.6% (active).
Turning to `Nc1ccc2cc(Br)c3ccccc3c2c1`, the growth in experiment [1] was 69.5%; in [2], 64.7%; in [3], 80.9%; in experiment [4], 54.1%; in [5], 75.3%; in experiment [6], 86.9%. In addition, the growth in [7] is 63%; in [8], 54.8%; in experiment [9], 115%; in [10], 61.8%.
